# This is a sample that favours compounds with a hit; in the whole collection about 2.6% have one here.
# CF NFkB inh = inhibitors of PAF-induced NF-kB signaling, primary screen, cell-based, GFP fluorescence, uHTS; inhibition, % at 5 µM; AID 588850, 2011; 360,000 tested, 0.86% active; KKLEB NF-kB-GFP reporter, GFP fluorescence overnight;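 active = at least 50% inhibition at 5 µM, scaled per plate between neutral and stimulator controls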;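 note: PAF is a Pseudomonas aeruginosa culture filtrate used as stimulus; plate controls were PAF-stimulated DMSO wells for no effect and unstimulated DMSO wells for full effect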
# HIF-2a block = HIF-2a reporter inhibitors, primary screen, luminescence, 786-0 RCC cells; 786-0 RCC cells HIF-2a reporter, luciferase luminescence, overnight; inhibition, % at 18.8 µM; 360,000 tested, 0.72% active;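 active = inhibition of the luminescence signal of 40% or more relative to plate controls, in a single-dose primary screen at 18.75 µM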
# Peg3 promoter = Peg3 promoter-driven luciferase inhibitors, primary screen, cell-based, HeLa, luciferase luminescence; HeLa PEG-Prom luciferase reporter, overnight; inhibition, % at 20 µM; 360,000 tested, 1.7% active; AID 588405, 2011;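 active = inhibition of at least 50% at 20 µM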
# Shn3 inh set2 = reduction of Shn3 3'UTR firefly luciferase signal, primary screen, Schnurri-3 inhibitor project, cell-based, Clone20 osteoblasts, set 2; Clone20 osteoblast Shn3 3'UTR firefly luciferase, 24 h; inhibition, % at 12.5 µM; 360,000 tested, 0.52% active;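 active = mean inhibition of at least 75% with every replicate also reaching 75%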;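 note: 0% = median of neutral control wells and 100% = pilot-screen positive control compound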
# KKLEB cytotox = cytotoxicity in KKLEB CF airway cells, primary screen, cytotoxicity control for CF NF-kB inhibitor project, cell-based, uHTS, fluorescence assay plates. KKLEB CF airway cells viability, ATPlite luminescence, overnight; hits give low values; cells stimulated with P. aeruginosa culture filtrate. activity change (cytotoxicity), % at 5 µM. 360,000 tested, 0.36% active;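 active = corrected activity change at or below -50% at 5 µM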
# * marks the source's active call; other numbers are inactive results; ? = inconclusive; nt = no result shown.
SMILES,CF NFkB inh,HIF-2a block,Peg3 promoter,Shn3 inh set2,KKLEB cytotox
Cc1ccc(Cn2c(=N)n(CC(=O)c3ccc([N+](=O)[O-])cc3)c3ccccc32)cc1,36,8,102*,9,-61*
COc1ccc(CNC(=O)/C=C/c2ccccc2[N+](=O)[O-])cc1,-12,-61,-33,-9,-15
Cc1ccc(Sc2c(O)c3ccccc3n(C)c2=O)cc1,-3,11,27,-4,5
O=C(O)c1ccccc1Nc1ccccc1,-10,2,-15,1,4
COc1ccc(/C=C/C(=O)NC(=S)N2CCN(c3ccccc3OC)CC2)cc1,-5,-205,-161,-81,-9
CCc1ccc(OCC(=O)NC(NC(=S)Nc2ccc(Cl)cc2)C(Cl)(Cl)Cl)cc1 (stereo not drawn),27,15,52*,86*,-16
CS/C(=N\S(=O)(=O)c1ccccc1)c1ccccc1,11,13,-1,13,0
Cc1nc(SCC(=O)Nc2ccc(F)cc2)c(C#N)c(C)c1CC(=O)c1ccc(Br)cc1,33,9,91*,33,-35
COc1ccc(/C=C2\SC(=S)N(CCCC(=O)Nc3ccccn3)C2=O)cc1OC,6,40*,17,5,-2
C=CCCc1ccc(C#N)c(SCc2c(C(=O)OCC)c3cc(OC(C)=O)c(Br)cc3n2C)n1,6,6,27,89*,5
COc1ccc(/C=N/Nc2ncnc3c2[nH]c2ccc(C)cc23)c(OC)c1OC,9,-10,73*,0,-7
C[C@H](O)[C@@H]1C(=O)N2CCc3c([nH]c4ccccc34)[C@@H]2C[C@@H]1N(C)C(=O)NC1CCCCC1,-3,-38,-59,11,-1
C[C@H](NC(=O)c1ncn2c1c(=O)[nH]c1ccc(Br)cc12)c1ccccc1,2,9,100*,83,-3
COC(=O)c1cccc(N2C(=O)C[C@](Sc3ccc(C)cc3)(C(=O)OC)[C@H]2c2ccccc2)c1,nt,-11,nt,nt,nt
COc1ccc(CC(N)c2csc(Nc3ccccn3)n2)cc1 (stereo not drawn),-2,-38,-33,17,-13
CC(C)C[C@H]1COc2cccc(N(C)CCO)c2S(=O)(=O)N1,nt,-1,nt,nt,nt
O=S(=O)(NCCc1csc(-c2cccnc2)n1)c1ccc(Cl)s1,6,2,15,45,17
COc1cc(OC)cc(C(=O)NC(=S)Nc2cc3oc4ccccc4c3cc2OC)c1,55*,6,38,9,-52*
CCOc1ccc(NC(=O)CSc2nc3ccccc3nc2N2CC(C)OC(C)C2)cc1 (stereo not drawn),-3,-25,-3,14,-5
Cc1ccc(Nc2nc(NCc3ccco3)c3ccccc3n2)cc1,32,-130,106*,96*,-40
COc1ccccc1/C=C/C(=O)c1ccccc1,12,-118,-118,-33,-17
O=C(C1CCCN(c2ncnc3c2nc2n3CCCCC2)C1)N1CCN(c2ccc(Cl)cc2)CC1 (stereo not drawn),-16,22,56*,40,-9
COc1ccccc1CNC(=O)CS(=O)(=O)c1ccccc1,-17,12,-11,8,10
CCOc1ccc(/C=C/c2c([N+](=O)[O-])c(=O)n(C)c(=O)n2C)cc1,9,25,4,-17,14
Cc1cc(-c2nn(-c3ccccc3)cc2/C=C2\SC(N)=NC2=O)ccc1OC(C)C,-14,4,78*,8,12
SMILES,CF NFkB inh,HIF-2a block,Peg3 promoter,Shn3 inh set2,KKLEB cytotox
CC(C)C(=O)Nc1ccc(C(=O)N/N=C/c2cc(Br)cc(Br)c2O)cc1,13,13,58*,81,-4
COc1ccc(CC(N)c2csc(NC(=O)C(c3ccccc3)c3ccccc3)n2)cc1 (stereo not drawn),2,-8,98*,60,-4
COc1ccc(N2CCN(C(=O)C3CCN(S(=O)(=O)c4ccc5c(c4)oc(=O)n5C)CC3)CC2)cc1,-2,7,12,12,5
CCCC(CCC)C(=O)Nc1c[nH]c(=O)[nH]c1=O,14,-9,5,-21,-1
CN1CCN(c2ccc(CNC(=O)c3ccc(-c4ccc(F)c(F)c4)c4ccoc34)cc2)CC1,-16,-30,63*,-1,9
CN1CCN(c2ccc(CNC(=O)c3cccc4c(-c5ccc(F)c(F)c5)coc34)cc2)CC1,-9,-46,73*,-1,-12
COc1ccc(NC(=O)CSc2nc(C)c3c(c2C#N)CCCC3)cc1,5,0,-22,12,8
O=C1c2ccccc2C(=O)C1c1nccc2ccccc12,-144,3,88*,0,-65*
COc1cccc(-n2nc(C(N)=O)c(O)cc2=O)c1,-5,10,4,-11,7
N#C/C(=C(/O)CCl)c1nc2ccccc2[nH]1,12,-63,27,9,-12
CCOC(=O)C1=C(C)N(CCCC(=O)O)C(=O)NC1c1ccc2ccccc2c1 (stereo not drawn),19,11,18,86*,0
Cc1ccc2[nH]c3c(c2c1)CCCC3=O,-16,-84,-36,nt,-3
Cc1ccc(-c2nc(-c3ccccc3)no2)c(Cl)c1,-2,61*,9,44,-80*
CC(=O)OCC(=O)C1CCC2C3CCC4=CC(=O)C=CC4(C)C3CCC12C (stereo not drawn),8,14,-2,4,13
CCCCCOc1ccc(Br)cc1/C(C)=N/NC1=NCCN1,52*,31,81*,?,-23
CC(C)NC1(C(N)=O)CCNCC1,5,-5,3,87*,-3
Cc1ccc(NC(=O)CN(C)CC(=O)Nc2cccc(F)c2)cc1S(=O)(=O)N1CCCCCC1,-11,15,59*,19,-14
COC(C/C=C/C(=O)COCc1ccccc1)OC,10,-8,-4,-19,-7
CCOC(=O)C1C(C(=O)NN)C1C(=O)Nc1ccccc1 (stereo not drawn),-10,10,0,-19,-1
Cc1ccc(S(=O)(=O)NC(=NCc2ccccc2)c2ccc(F)cc2)cc1,14,26,51*,1,-8
O=C(Cc1ccccc1)NNC(=O)c1ccc(Br)o1,4,15,-4,-23,-1
C=CC[C@@H](CC(=O)N(CCO)Cc1ccccc1)C(=O)N[C@@H](COC(=O)[C@@H](CC=C)Cc1ccc(F)cc1)Cc1c[nH]c2ccccc12,30,15,43,30,-6
O=c1c2ccccc2nc2c3ccccc3cnn12,-143,-283,-170,-14,-12

# Compound activity as filed in PubChem BioAssay.
